Data published in PubChem BioAssay.
Records with an inconclusive call do not appear. Active and inactive are the calls of the source.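 Rule for the calls, unless noted: active = RAM network inhibition above 8.4% in each of two replicates, 3 SD over the compound average; inconclusive = above 8.4% inhibition in only one replicate; inactive = 8.4% inhibition or less in each replicate.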

Key:
[1] = S. cerevisiae growth inhibition in permissive medium (OD615), pilot counter-assay for S. cerevisiae lifespan shortening project, permissive growth control (AID 705;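 active = growth inhibition above 25% in both replicates, a cutoff set 3 SD above the mean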); settings: OD615, 24 h, at 10 µM, stronger effect = higher value
[2] = S. cerevisiae growth inhibition in restrictive medium, OD615, pilot screen, restrictive growth control, yeast lifespan reduction project (AID 706;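 active = growth inhibition above a set limit, 3 SD over mean compound inhibition, in both replicates, cut at about 43% in these data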;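 note: modified DeaD lifespan yeast strain shifted to restrictive glucose medium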); settings: OD615, 48 h, at 10 µM, stronger effect = higher value
[3] = doxorubicin toxicity protection in MRP-1 cells – H69AR cells, CellTiter-Glo, duplicate, MRP-1 activator project, pilot screen (AID 807;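 active = viability increase at or above a cutoff of the median across tested compounds plus 3 SD, cut at about 8.5% in these data, passing the limit was not always enough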;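 note: compound pretreatment 18-22 h then 72 h combined with doxorubicin; 0% = doxorubicin alone and 100% = vehicle without doxorubicin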); settings: H69AR viability with doxorubicin, CellTiter-Glo luminescence; at 10 µM; stronger effect = higher value
[4] = viability of HCT116 without oncogenic beta-catenin – human colon tumor cells, pilot screen (AID 823;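 active = cell viability at or below a set limit in both duplicate runs, the limit being the all-compound median minus 4 SD, cut at about 23% in these data, passing the limit was not always enough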;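 note: 0% = wells killed by 20 µM Hyamine and 100% = untreated DMSO cell wells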); settings: HCT116 beta-catenin knockout viability, CellTiter-Glo, 60 h; at 10 µM; stronger effect = lower value
[5] = viability of PTEN-null HCT116 cells – cell-based, HCT116 clonal line, CellTiter-Glo, pilot screen (AID 824;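 active = viability at or below 27.92% in each of two runs, the all-compound median minus 4 SD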;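 note: 0% = 20 µM Hyamine control and 100% = vehicle cell control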); settings: HCT116 PTEN-deleted viability, 60 h, at 10 µM, stronger effect = lower value
[6] = RAM pathway blockade in budding yeast – dse1pr::URA3 reporter, 5-FOA selection, pilot screen (AID 869;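 active = inhibition over a set limit, the all-compound mean plus 3 SD, in both replicate runs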;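 note: 0% = DMSO wells with no growth and 100% = 10 µM 1-NA-PP1 with full growth; RAM network block rescues cells from 5-FOA so hits raise OD615 growth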); settings: S. cerevisiae dse1pr::URA3 5-FOA growth, OD615, 2 d, at 10 µM, stronger effect = higher value
[7] = RAM signaling pathway blockade in yeast – S. cerevisiae, Pdr1DBD-CYC8 efflux-inhibited sensitized strain, primary screen (AID 1298);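 note: 0% = DMSO untreated cells without growth and 100% = 10 µM 1-NA-PP1 full growth; higher means more yeast growth rescued from 5-FOA killing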; settings: S. cerevisiae cbk1-as DSE1-URA3 strain, 5-FOA growth OD615, 2 d; at 50 µM; stronger effect = higher value
[8] = target: Pantothenate synthetase (Mycobacterium tuberculosis (strain ATCC 25618 / H37Rv)) (UniProt P9WIL5); assay: Coupled enzyme confirmation of inhibitors against recombinant Mtb PanC (AID 375; call rule not given here;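 note: 0% = full reaction with vehicle and 100% = no enzyme background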); settings: coupled enzyme assay; at 10 µM, stronger effect = higher value
Pantothenate synthetase (Mycobacterium tuberculosis (strain ATCC 25618 / H37Rv)), sequence (P9WIL5 whole entry, looked up): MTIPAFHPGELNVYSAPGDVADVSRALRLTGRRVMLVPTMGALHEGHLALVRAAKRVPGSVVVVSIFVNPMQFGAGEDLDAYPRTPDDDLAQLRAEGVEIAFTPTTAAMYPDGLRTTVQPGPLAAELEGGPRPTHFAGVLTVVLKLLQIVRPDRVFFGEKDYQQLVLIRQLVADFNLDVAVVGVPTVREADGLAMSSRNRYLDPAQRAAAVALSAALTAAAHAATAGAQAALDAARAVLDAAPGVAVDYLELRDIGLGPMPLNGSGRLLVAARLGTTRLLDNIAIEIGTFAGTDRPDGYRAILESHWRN

[9] = Her2 expression decrease, cell viability multiplex – SKBR3 breast tumor cells, AlphaScreen, ATP viability, primary screen (AID 461;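 active = Her2 level under about 52% in both replicate screens, with viability over 70% of control, limit read from the data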;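 for Her2 level: lower value means less Her2 protein in the cells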;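 for viability: percent of carrier control wells set as 100% viability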); settings: SKBR3 Her2 protein level, 18-24 h, measured here: SKBR3 viability, ATP luminescence, at 10 µM
[10] = target: Receptor tyrosine-protein kinase erbB-2 (Homo sapiens) (UniProt P04626); assay: as above; settings: 18-24 h, at 10 µM, stronger effect = lower value
Receptor tyrosine-protein kinase erbB-2 (Homo sapiens), sequence (P04626 whole entry, looked up): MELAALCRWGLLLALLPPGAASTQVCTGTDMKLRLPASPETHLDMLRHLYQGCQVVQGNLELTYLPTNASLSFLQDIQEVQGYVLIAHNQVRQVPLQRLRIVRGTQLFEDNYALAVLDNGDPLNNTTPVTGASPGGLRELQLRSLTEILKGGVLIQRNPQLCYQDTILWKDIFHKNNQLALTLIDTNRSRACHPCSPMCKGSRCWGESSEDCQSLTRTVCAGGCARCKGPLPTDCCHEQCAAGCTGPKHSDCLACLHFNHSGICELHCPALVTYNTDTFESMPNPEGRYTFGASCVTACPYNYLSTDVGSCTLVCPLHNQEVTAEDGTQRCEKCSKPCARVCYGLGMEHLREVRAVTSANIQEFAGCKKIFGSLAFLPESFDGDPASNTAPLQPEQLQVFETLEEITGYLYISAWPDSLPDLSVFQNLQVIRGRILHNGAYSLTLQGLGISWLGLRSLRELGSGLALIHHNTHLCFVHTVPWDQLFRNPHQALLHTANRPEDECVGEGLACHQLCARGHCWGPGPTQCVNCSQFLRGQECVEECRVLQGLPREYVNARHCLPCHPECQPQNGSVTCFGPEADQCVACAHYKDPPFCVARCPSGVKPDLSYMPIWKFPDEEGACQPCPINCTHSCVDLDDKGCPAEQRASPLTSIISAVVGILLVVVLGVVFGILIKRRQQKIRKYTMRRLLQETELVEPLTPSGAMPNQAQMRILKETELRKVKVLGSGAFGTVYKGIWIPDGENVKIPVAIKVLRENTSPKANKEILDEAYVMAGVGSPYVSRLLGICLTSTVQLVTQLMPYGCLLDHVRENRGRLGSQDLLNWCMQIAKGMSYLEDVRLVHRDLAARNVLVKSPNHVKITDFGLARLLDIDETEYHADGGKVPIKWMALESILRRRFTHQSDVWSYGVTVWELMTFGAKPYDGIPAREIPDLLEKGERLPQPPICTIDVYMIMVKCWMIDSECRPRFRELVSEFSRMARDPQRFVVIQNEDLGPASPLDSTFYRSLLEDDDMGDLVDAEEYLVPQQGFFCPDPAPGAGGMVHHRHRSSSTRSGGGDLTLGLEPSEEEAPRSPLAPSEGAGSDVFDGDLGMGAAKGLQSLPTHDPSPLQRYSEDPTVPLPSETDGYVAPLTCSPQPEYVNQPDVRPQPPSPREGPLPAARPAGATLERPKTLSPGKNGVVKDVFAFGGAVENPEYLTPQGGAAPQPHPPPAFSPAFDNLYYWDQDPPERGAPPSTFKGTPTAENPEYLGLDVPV

[11] = reduced viability of SK-BR-3 breast cancer cells – cell-based, 24 h, human, pilot screen (AID 572;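 active = viability at or below 10% of carrier control in both of two separate runs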;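 note: compound exposure lasted between 18 and 24 h rather than exactly 24 h; 100% = carrier-treated control wells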); settings: SK-BR-3 viability, CellTiter-Glo luminescence, at 10 µM, stronger effect = lower value
[12] = HUVEC growth inhibition – cell-based, human, primary screen (AID 575;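 active = viability at or below 30% in both replicate assays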;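 note: 100% = median of untreated cell wells with 0.1% DMSO on each plate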); settings: HUVEC proliferation, CellTiter-Glo luminescence, 72 h; at 10 µM; stronger effect = lower value
[13] = H69AR cell proliferation blockers – human, duplicate replicates, primary screen (AID 580;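 active = viability at or under a set limit in both replicates, limit being median viability minus 3 SD, cut at about 48% in these data, passing the limit was not always enough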;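 note: 100% = mean luminescence of untreated wells and 0% = no signal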); settings: H69AR lung tumor cells viability, ATP luminescence, 72 h; at 10 µM; stronger effect = lower value
[14] = MRP1 drug-resistance reversers in H69AR cells – cell-based, doxorubicin co-treatment, pilot screen (AID 601;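 active = viability loss from added drug above about 55%, and viability with drug at most 40%, in both replicates, limit read from the data, passing the limit was not always enough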); settings: CellTiter-Glo, 72 h, at 10 µM; for differential viability (reversal): stronger effect = higher value
[15] = yeast transport mutant growth inhibition pilot in 384-well plates, post-Golgi transport modulator project (AID 636; in the data active = inhibition above about 31%); settings: absorbance 615 nm, about 18 h, stronger effect = higher value
[16] = growth suppression of yeast trafficking mutant, preliminary HTS, modulators of trafficking downstream of Golgi apparatus project, 1536-format plate, OD 615 nm (AID 637; in the data active = inhibition above about 30%); settings: yeast transport mutant growth, absorbance 615 nm, 18 h; stronger effect = higher value
[17] = H69AR cells + 2 uM doxorubicin, measured here: viability with 2 uM doxorubicin, stronger effect = lower value
[18] = H69AR cells, compound alone cytotoxicity

Row | SMILES | growth inhibition [1] | growth inhibition [2] | viability increase [3] | viability [4] | viability [5] | inhibition [6] | RAM network inhibition [7] | inhibition [8] | viability [9] [%] | Her2 level [10] | viability [11] | viability [12] | viability [13] | differential viability (reversal) ([14]; H69AR cells + 2 uM doxorubicin) | viability [14, 17] [%] | viability [14, 18] [%] | inhibition [15] | inhibition [16]
1 | CC(=O)c1cccc(NC2=NCC(C)S2)c1 (centres undefined) | -9.46% (inactive) | -13.1% (inactive) | -0.51% (inactive) | 106% (inactive) | 93.9% (inactive) | 2.77% (inactive) | 2.41% (inactive) | – | – | – | – | – | – | – | – | – | – | –
2 | CCCC(C)C1C(C#N)=C(N)Oc2c1c(=O)oc1ccccc21 (centres undefined) | -16.8% (inactive) | -20.1% (inactive) | -5.21% (inactive) | 91.6% (inactive) | 97% (inactive) | 3.74% (inactive) | 8.16% (inactive) | 4% (inactive) | 116 | 106% (inactive) | 116% (inactive) | 66.8% (inactive) | 67.7% (inactive) | -11.5% (inactive) | 79.2 | 67.7 | -2.21% (inactive) | -0.33% (inactive)
3 | CCCCCn1c(=O)c(C(=O)Nc2ccncc2)c(O)c2ccccc21 | 92.1% (active) | 100% (active) | -8.28% (inactive) | 13.2% (active) | 9.96% (active) | -0.43% [strain carries analog-sensitive mutant Cbk1 kinase] (inactive) | -1.36% (inactive) | – | – | – | – | – | – | – | – | – | – | –
4 | Cc1ccc(-n2nc(C)c3c2NC(=O)CSC3c2ccc3c(c2)OCO3)cc1 (centres undefined) | -3.05% (inactive) | 2.3% (inactive) | 0.35% (inactive) | 89.9% (inactive) | 96.3% (inactive) | 0.385% (inactive) | 1.16% (inactive) | – | – | – | – | – | – | – | – | – | – | –
5 | CC(=O)Nc1ccc(OC(=O)c2ccccc2N)cc1 | -7.19% (inactive) | -9.05% (inactive) | 1.42% (inactive) | 107% (inactive) | 102% (inactive) | 1.02% (inactive) | 0.27% (inactive) | 0% (inactive) | 100 | 118% (inactive) | 100% (inactive) | 93.5% (inactive) | 99.3% (inactive) | 9.29% (inactive) | 90.1 | 99.3 | -0.13% (inactive) | -9.5% (inactive)
6 | O=C(O)c1cc2ccccc2oc1=O | -21.9% (inactive) | -5.03% (inactive) | -0.27% (inactive) | 103% (inactive) | 99.6% (inactive) | 1.08% (inactive) | 1.06% (inactive) | – | – | – | – | – | – | – | – | – | – | –
7 | CCCCCCOc1ccc(CN2CCN(C)CC2)cc1 | -13.5% (inactive) | -20.8% (inactive) | -5.38% (inactive) | 47.7% (inactive) | 49% (inactive) | -0.45% (inactive) | 0.09% (inactive) | 0% (inactive) | 83.5 | 87% (inactive) | 83.5% (inactive) | 61.5% (inactive) | 77.2% (inactive) | 6.76% (inactive) | 70.5 | 77.2 | -5.06% (inactive) | 3.44% (inactive)
8 | C=CCOC(=O)COc1cc(C)cc2oc(=O)c3c(c12)CCC3 | -7.89% (inactive) | -2.46% (inactive) | -0.23% (inactive) | 90.7% (inactive) | 99.4% (inactive) | 1.63% (inactive) | 6.89% (inactive) | 1% (inactive) | – | – | 81% (inactive) | 97.2% (inactive) | 84.4% (inactive) | -2.28% (inactive) | 86.7 | 84.4 | -5.73% (inactive) | -0.73% (inactive)
9 | CCc1ccc(OCCCN=C(C)c2c(O)n(C)c(=O)n(C)c2=O)cc1 | -6.49% (inactive) | -4.79% (inactive) | 0.23% (inactive) | 77.3% (inactive) | 80.8% (inactive) | 0.12% (inactive) | -0.72% (inactive) | 0% (inactive) | 92 | 85.5% (inactive) | 92% (inactive) | 77.7% (inactive) | 85.1% (inactive) | 1.31% (inactive) | 83.8 | 85.1 | -1.95% (inactive) | 1.83% (inactive)
10 | C[C@H]1CCCC(=O)CCC/C=C/c2cc(O)cc(O)c2C(=O)O1 | -12.9% (inactive) | -14.8% (inactive) | -6.31% (inactive) | 65.3% (inactive) | 66.5% (inactive) | 2.21% (inactive) | 4.86% (inactive) | 0% (inactive) | 98.5 | 16% (active) | 98.5% (inactive) | – | 38.4% (active) | -57.4% (inactive) | 95.8 | 38.4 | -3.47% (inactive) | 1.15% (inactive)
11 | COc1ccc2nc(NC(=O)CCc3nc(C4=CCN(C)CC4)no3)sc2c1 | -7.66% (inactive) | 2.61% (inactive) | -2.1% (inactive) | 79.2% (inactive) | 91.7% (inactive) | 2.04% (inactive) | 5.11% (inactive) | – | – | – | – | – | – | – | – | – | – | –
12 | CN1C(=O)C(Cc2cccc3ccccc23)C(=O)N(C)C1=O | -20.9% (inactive) | -4.64% (inactive) | -2.39% (inactive) | 92.5% (inactive) | 89.7% (inactive) | 0.305% (inactive) | 1.47% (inactive) | 6% (inactive) | 73.5 | 94% (inactive) | 73.5% (inactive) | 95.4% (inactive) | 85.2% (inactive) | -7.14% (inactive) | 92.4 | 85.2 | -5.81% (inactive) | 0.98% (inactive)
13 | Cc1cc(OC(=O)c2ccco2)c2c3c(c(=O)oc2c1)CCC3 | 2.81% (inactive) | -1.05% (inactive) | -1.26% (inactive) | 94.3% (inactive) | 85.2% (inactive) | – | 4.5% (inactive) | – | – | – | – | – | – | – | – | – | – | –
